These results are taken from the supplement of paper PMC10338343.

± gives the standard deviation.

The test system of the first test is MILI (PIWIL2) piRISC loaded with L1MC piRNA (26 nt). In words: pre-steady-state target cleavage rate (min^-1); guide: L1MC piRNA 5'p-UAACUAAAUACUAUGCAAGCUGUAGG; MIWI and MILI are mouse PIWI proteins and EfPiwi is from a freshwater sponge; tags in brackets are library labels; higher = faster piRNA-guided slicing of the target. The settings on record: auxiliary factor: 500 nM mouse GTSF1. The procedure:
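Cleave-'n-Seq: a library of target RNAs (target site embedded in constant flanks, ACAGCATTCCGCGTTAGTGATATCCG... 5' flank; DNA-blocked outside the site) at 0.1 nM was incubated with 1 nM active mouse MILI or MIWI piRISC (synthetic 5'-monophosphorylated piRNA guide) with or without 500 nM mouse GTSF1 at 33 °C for 1 min to 16 h. Uncleaved targets were sequenced and normalised to non-target controls, and the pooled three trials were fitted to a burst-and-steady-state model to give the pre-steady-state cleavage rate (min^-1; k3 is constrained to at most 1e-4). Sequence is the target site only; target names encode pairing extent (gX:gY) and contiguous / 1-mismatch / 2-mismatch / bulge geometry. Fits with R² ≤ 0 are excluded.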
As to UCCUGGAUGAGGUUGCAUUGUAUUUAGUUA, the “pre-steady-state target cleavage rate” value is 0.0484 ± 0.01. On the same count and under the same terms, the same measure for UCCUGGAUGAGCAUGCAUAGUAUUUAGAUA: 0.166 ± 0.024; for UCCUCCUACAGCUUGUCAUAGUAUUUAGUUA: 0.258 ± 0.015. The same measure, in the same setting: the same measure for UCCUGCUACAGCUUGGAUAGUAUUUUGUUA: 0.109 ± 0.019.

As for UCCUGGAUCCGCUUGCAUAGUAUUUAGUUA, the “pre-steady-state target cleavage rate” value came to 0.297 ± 0.019. Same read-out and setting: under UCCUGGAUGUCCUUCCAUAGUAUUUAGUAA stands 0.0112 ± 0.0045; under UCCUGGUACAGGUUGCAUAGUAUUAAGUUA, 0.326 ± 0.072. Same read-out and setting: the same measure for UCCUCCUAGAGGUUGCAUAGUAUUUAGUUA: 0.205 ± 0.011. Same read-out and setting: under UCCUGGAACACGAUGCAUAGUAUUUAGUAA stands 0.0953 ± 0.013; under “UCCUGCUACAGCUUGCAUAGUAUUUAGUUC [g2:g25:cont:t1C]”, 0.317 ± 0.021.

Regarding UCCUGCUACAGCUUGGAUAGUAUUUACUUA, the “pre-steady-state target cleavage rate” value was found to be 0.00864 ± 0.0043. The same measure, in the same setting: under UCCUGGAACAGCAUGCAUAGUAUUUAGUUA stands 0.256 ± 0.02; under UCCUGGAUGAGCUUGCAUAGUAUGUUAGUUA, 0.157 ± 0.021. As for UCCUGGAUGUCCUUGCAUAGUAUUAAGUAA, the “pre-steady-state target cleavage rate” value came to 0.0433 ± 0.013. On the same count and under the same terms, under UCCUCCUACAGCUUGCAUAGUGAUUUAGUUA stands 0.0192 ± 0.0061; under UCCUGGAACAGCUAGCAAAGUAUUUAGUUA, 0.11 ± 0.013. The same measure, in the same setting: the same measure for UCCUGCUACUCGUUGCAUAGUAUUUUCAAA: 0.0428 ± 0.014. On the same count and under the same terms, the same measure for UCCUGGAUGUCGAUGCAUAGUAUUUAGUAA: 0.108 ± 0.015; for UCCUGGAUGUGCUUGCAUAUUAUUUAGUUA: 0.0346 ± 0.0073. As to UCCUGGAUGAGCUUGCAUAGUAUUUAAGUUA, the “pre-steady-state target cleavage rate” value is 0.153 ± 0.025. Turning to UCCUGGAUCAGCUUGGAAAGUAUUUAGUUA, the “pre-steady-state target cleavage rate” value turned out to be 0.0767 ± 0.01.

Consider UCCUGCAUGAGCUUGCAUAGUAUUUAGUUA, for which the “pre-steady-state target cleavage rate” value is 0.265 ± 0.019.

Take UCCUGGAACAAGCUUGCAUAGUAUUUAGUUA: the “pre-steady-state target cleavage rate” value worked out at 0.224 ± 0.012.

The test is the same for the next values; noted with them: auxiliary factor: none (no GTSF1).
Turning to UCCUGGAUGAGGUUGCAUUGUAUUUAGUUA, the “pre-steady-state target cleavage rate” value stood at 0.00431 ± 0.0027.

UCCUGGAUGAGCAUGCAUAGUAUUUAGAUA: the “pre-steady-state target cleavage rate” value was determined as 0.00498 ± 0.0025. Take UCCUCCUACAGCUUGUCAUAGUAUUUAGUUA: the “pre-steady-state target cleavage rate” value worked out at 0.00407 ± 0.0019. As for UCCUGCUACAGCUUGGAUAGUAUUUUGUUA, the “pre-steady-state target cleavage rate” value worked out at 0.00311 ± 0.003. Same read-out and setting: the same measure for UCCUGGAUCCGCUUGCAUAGUAUUUAGUUA: 0.00868 ± 0.0026; for UCCUGGUACAGGUUGCAUAGUAUUAAGUUA: 0.00893 ± 0.0037; for UCCUCCUAGAGGUUGCAUAGUAUUUAGUUA: 0.00716 ± 0.0022.

On to UCCUGGAACACGAUGCAUAGUAUUUAGUAA, for which the “pre-steady-state target cleavage rate” value was determined as 0.00313 ± 0.0029. Same read-out and setting: the same measure for “UCCUGCUACAGCUUGCAUAGUAUUUAGUUC [g2:g25:cont:t1C]”: 0.0145 ± 0.0033; for UCCUGGAACAGCAUGCAUAGUAUUUAGUUA: 0.00812 ± 0.0028; for UCCUGGAUGAGCUUGCAUAGUAUGUUAGUUA: 0.0093 ± 0.0029. As to UCCUCCUACAGCUUGCAUAGUGAUUUAGUUA, the “pre-steady-state target cleavage rate” value stood at 0.00528 ± 0.0024. Still for that read-out and setting: under UCCUGGAACAGCUAGCAAAGUAUUUAGUUA stands 0.00729 ± 0.002.

As to UCCUGGAUGUCGAUGCAUAGUAUUUAGUAA, the “pre-steady-state target cleavage rate” value turned out to be 0.00268 ± 0.0024. The same measure, in the same setting: under UCCUGGAUGAGCUUGCAUAGUAUUUAAGUUA stands 0.00993 ± 0.0029; under UCCUGGAUCAGCUUGGAAAGUAUUUAGUUA, 0.00552 ± 0.0021; under UCCUGCAUGAGCUUGCAUAGUAUUUAGUUA, 0.01 ± 0.0025. Still for that read-out and setting: under UCCUGGAACAAGCUUGCAUAGUAUUUAGUUA stands 0.0116 ± 0.003.
